Pf Dd2 growth – inhibitors of Plasmodium falciparum Dd2 growth; P. falciparum Dd2 growth, SYBR Green, 72 h; Potency, µM (series often up to 28.9 µM), for inactives: at the top dose activity, negative = inhibition, most hits filed as inhibitors; actives 4.3% (n = 120,000); AID 1347417; active means well fitted inhibition curve with a large enough effect;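 further: plate controls were DMSO vehicle for no effect and reference drug for full effect; nearly all actives have a fitted effect of over 65% in size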
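Readout: SYBR Green fluorescence, 485 nm excitation, 535 nm emission, after ~16 h lysis at 37C. Before that, Dd2-infected red cells (2.5% hematocrit) grew 72 h with compound, 29 uM top final concentration.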
The depositor's hits bear a star; i = inactive; ! = repeats disagree; [ ] = dose if it differs, or a comment. Many of the other results were omitted from the sample, so hits are more common in it than they were. Potency means the concentration at half of the fitted maximal effect.

SMILES	Pf Dd2 growth
CCOC(=O)C1(Cc2ccccc2C(F)(F)F)CCN(C(C)Cc2cccc(C)n2)CC1 (stereo not given)	13µM*
Cc1cc(C)n(Cc2cccc(C(=O)N3CCCC(c4ncc[nH]4)C3)c2)n1 (stereo not given)	0%
O=C([C@@H]1C[C@H](Oc2ccccc2)CN1C(=O)CC1CCCC1)N1CCCC1	i
CC(C)C1=NOC2(CCN(Cc3cccc(C(N)=O)c3)CC2)C1	10%
COc1cc(=O)n2c(c1C(=O)Nc1ccc(F)c(F)c1)CCCC2	21%
COCC1CN(S(=O)(=O)c2cccnc2)CC12CCOCC2 (stereo not given)	11%
O=C(C1CC1)N1CC(Oc2ccc(-c3noc(C4CCOCC4)n3)cc2)C1	i
N[C@@H](Cc1cnc[nH]1)C(=O)N1CCC2(CC1)CC(=O)N(Cc1ccccc1)C2	-6%
CC(C)(C)OC(=O)N1CCC(c2c(C(=O)N3CCN(Cc4ccccc4)CC3)cnn2-c2ccc(Cl)cc2)CC1	11µM*
CC(C)(C)NC(=O)N1CCCC1c1nc(CCOc2ccc(F)cc2)no1 (stereo not given)	-12%
CCNCc1ccc(-c2ccccc2)o1	-27%
CCC(=O)Nc1ccc(-c2c(-c3ccc(F)cc3)nn(-c3ccc(F)cc3)c2OC(C)=O)cc1	-23%
CC(C)c1ccc([S+](=O)([O-])c2nnn3c2nc(NCc2ccncc2)c2ccccc23)cc1	-14%
COCCNC(=O)C1(C)CN(C)Cc2ccc(Nc3cccc(OC)c3)nc21 (stereo not given)	i
Cc1ccc(C(=O)Nc2ccc(NC(=O)CCCn3cncn3)cc2)o1	-1%
CCc1nncn1C1CCN(C(=O)Nc2ccc(F)c(Cl)c2)C1 (stereo not given)	0%
Cc1cc(=O)n(CC(=O)Nc2ccc(Cl)cc2)c(N2CCC(C)CC2)n1	11µM*
O=C1NCc2ccccc2CC12CCN(Cc1cc(O)cc(O)c1)CC2	-1%
O=C(Nc1cccc(F)c1)N1CCC(Oc2ncccc2C(=O)N2CCOCC2)C1 (stereo not given)	i
O=C(c1ccccc1)N1CCC(N2C(=O)C(O)C23CCCCC3)CC1 (stereo not given)	-22%
CCOC(=O)c1c(NC(=O)CS(=O)(=O)c2ccc(C)cc2)sc2c1CCC(C)C2 (stereo not given)	42%
CC(Nc1ccc(-c2nc(CCCc3ccccc3)no2)cn1)c1cnn(C)c1 (stereo not given)	i
O=C(c1ccccn1)N1CCC(N2CCOC2=O)CC1	93%[44.1 µM]
O=C1[C@@H]2C[C@@H](CN2C2CCC2)Oc2ccccc2N1Cc1ccc(OC(F)(F)F)cc1	6.3µM*
Cc1noc(C)c1-c1cc(-c2cccc(N3CCOCC3)c2)cn2cncc12	6.3µM*
SMILES	Pf Dd2 growth
Cc1ccccc1CSc1cn(CC(=O)N2CCCCCC2)c2ccccc12	-26%
CCS(=O)(=O)N1CCC2(CCCN(C3CCOCC3)C2=O)C1 (stereo not given)	-8%
CCc1ccc(C(=O)NC2CCN(c3cc(-c4cccs4)[nH]n3)C2)cc1 (stereo not given)	i
COC[C@@H]1CCCN1Cc1cn(Cc2ccccc2)nc1-c1cc2ccccc2o1	i
CCC(=O)N1CCc2oc(C)c(C(=O)N(C)C)c2C1	i
CN(Cc1ccccc1)Cc1cn([C@H]2CO[C@H]3[C@@H]2OC[C@@H]3NC(=O)Nc2cccc(C(F)(F)F)c2)nn1	-20%
c1ccc(OCc2nc(C3CCCNC3)no2)cc1 (stereo not given)	5.6µM*
CN(Cc1nc(-c2ccccc2)cs1)C(=O)COc1ccc(F)cc1F	-12%
CCc1ccc(NC(=O)C2CCCN(S(=O)(=O)c3cccc4nsnc34)C2)cc1 (stereo not given)	-11%
O=C(COc1ccc(F)cc1)N1CC(c2nc(CCOCC3CCOCC3)no2)C1	-20%
CN(C)[C@@H]1CN(C(=O)c2ccc(C#N)cc2)CC[C@]1(O)c1ccccc1	i[5.79 µM]
Cc1cccc(-c2cnc3[nH]cc(CC(N)=O)c3c2)c1	i
Cc1ccccc1-n1c(/C=C/c2c(C)n(C)c3ccccc23)nc2ccccc2c1=O	2.8µM*
COc1ccccc1CNC[C@H]1O[C@@H]2C[C@@H](CC(=O)NC(C)C)O[C@@H]2[C@@H]1O	32%[44.1 µM]
Cc1ccc(-n2ncc(C(=O)N3CCc4ccccc4C3)c2C2CCN(C(=O)OC(C)(C)C)CC2)cc1C	-2%
O=C1c2cc(N3CCOCC3)nc(-c3ccc(F)cc3)c2CN1Cc1ccccc1	-12%[44.1 µM]
COCC(=O)N[C@H]1CC[C@]2(C)CC[C@@H](C(C)C(=O)NC3CC3)[C@H](O)[C@H]2[C@@H]1C (stereo not given in full)	24%[44.1 µM]
O=C(c1ccncc1)N1CCCC(Cc2nc(C3CCOCC3)no2)C1 (stereo not given)	-22%
COc1ccc(CN2C[C@H](O)C[C@H]2c2nc(-c3cccc([N+](=O)[O-])c3)no2)c(OC)c1OC	-13%
O=C(c1ccccc1)N1Cc2ccccc2CC2(CCN(CC3CCNC3)C2)C1 (stereo not given)	3%
CC(C)CCN1C(=O)CC[C@]2(C(=O)N3CCN(c4ccc(F)cc4)CC3)CCCC[C@@H]12	10µM*
CN(CCC1CCOCC1)C(=O)c1cn(Cc2ccccc2F)nn1	-6%
Cc1ccc(C)c(N2CCN(C(=O)c3ccc4[nH]c(C)c(C)c4c3)CC2)c1	-8%
O=C1CC(c2noc(-c3ccc4c(c3)OCO4)n2)CN1c1ccc(Cl)cc1 (stereo not given)	4%
CCOC(=O)N1CCc2c(sc3c2c(=O)n(-c2ccc(CC)cc2)c(=O)n3Cc2cccc(OC)c2)C1	-26%
SMILES	Pf Dd2 growth
CN1C[C@H](NCc2cccc(Cl)c2)CCC[C@@H](C(=O)NC2CC2)CC1=O	9%[44.1 µM]
Cc1ccc(NS(=O)(=O)c2ccc3c(c2)NC(=O)CCS3)cc1C	10µM*
CC1=C[C@@H](CNC(=O)c2cnccn2)[C@H](C(C)C)C[C@H]1Cc1nc2ccccc2[nH]1	i
CCc1ncc(C(=O)N2CCN(Cc3ccccc3C#N)CC2)cn1	-3%
N#Cc1ccc(CN2CCC3(CC(c4cccc(C(F)(F)F)c4)=NO3)C2)cc1 (stereo not given)	-18%
O=C(Nc1ccncn1)[C@@H]1C[C@@H](c2ccc(F)cc2)N(Cc2ccccc2)C1	i
Cc1ccccc1-c1nccn2c(C3CN(C(=O)c4cc5ccccc5[nH]4)C3)ncc12	11µM*
Cc1ccccc1CC(=O)NCc1nnc2c(-c3nc(C(C)C)no3)cccn12	-14%
COc1ccc(-c2cc(C[C@H]3CNCC[C@H]3CC(=O)NCc3ccccc3OC)no2)cc1	10µM*
Cc1ccc(CN2C(=O)NC3(CCN(C(=O)c4ccsc4)CC3)C2=O)cc1	4%
CS(=O)(=O)N1CCc2cc(S(=O)(=O)NCc3ccccc3Cl)ccc21	3.2µM*
COCCCNC(=O)c1cnn(-c2ccc(F)cc2F)c1C1CCNCC1	-3%
Cc1ccc(F)cc1S(=O)(=O)N1CC(c2nc(-c3ccncc3)no2)C1	i
CCc1cccc(C)c1NC(=O)Cn1cccc1-c1nc(-c2ccc3c(c2)OCO3)no1	-11%
COc1cccc(S(=O)(=O)N2C[C@@H](F)C[C@H]2C(=O)N2CCCCC2)c1	6%
Cc1nn2c(c1-c1ccnn1C(C)C)N(Cc1cccc(C#N)c1)CCC2	-18%[44.1 µM]
COc1ccc(CCC(=O)N2CCC[C@H]2c2nc(-c3ccccc3)no2)cc1	i
Cc1ccc(-n2nc3c(N4CCC(C(=O)N5CCC(C)CC5)CC4)nnc(C)c3c2C)cc1	0%
